What all share (test): NCI-60 one-dose screen, 48 h (100 = growth as untreated, 0 = no growth, -100 = all killed)
Conditions in all cases: 10 µM unless noted

For assay [1], the system named is HCT-15 colon.
The subject of assay [2] is HT29 colon.
Assay [3] relates to SNB-75 CNS.
In assay [4] the test system is SNB-19 CNS.
Assay [5] has as its system U251 CNS.
Assay [6] deals with PC-3 prostate.
In assay [7] the test system is SK-MEL-5 melanoma.
Assay [8] has as its system UACC-62 melanoma.
The subject of assay [9] is LOX IMVI melanoma.
Assay [10] relates to SK-MEL-28 melanoma.

Compounds without any hit were thinned out: in the full panel of roughly 83,000, 20% have a hit.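 48-hour exposure, single concentration, 96-well plates; percent growth endpoint where 0 means no net growth. Active: below 10.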 Values without a mark were called inactive. The source made the active and inactive calls.

On to `O=C(NCCOCCOCCOCCNC(=O)c1cc2c(o1)C(=O)c1ccccc1C2=O)NC12CC3CC(CC(C3)C1)C2`, for which the growth was -74.7% (active) in [1]; 1.21% (active) in [2]; -99.6% (active) in assay [3]; -2.04% (active) in [4]; -22% (active) in assay [5]; 12.1% in [6]. Besides, the growth in [7] was -97.7% (active); in assay [8] it was -93.6% (active); in assay [9], -46.2% (active); in [10], -40.8% (active).

`NS(=O)(=O)Oc1ccc(NC(=O)C23CC4CC(CC(C4)C2)C3)cc1Cl`: the growth in assay [1] was 101%; in assay [2], 103%; in assay [3], 84.3%; in [4] it was 90.9%; in [5], 96%; in assay [6], 94.5%. Moreover, the growth in assay [7] was 91.1%; in assay [8] it was 86.8%; in assay [9] it was 82.9%; in assay [10], 104%.

As for `C(=C\c1nc2ccccc2[nH]1)/c1nc2ccccc2[nH]1`, the growth in assay [1] is 100%; in assay [2] it was 103%; in assay [3] it was 86.2%; in assay [4], 109%; in assay [5], 106%; in [6], 90%. The growth was 92.8% in assay [7], 91.1% in [8], 98.1% in assay [9] and 104% in assay [10].

Consider `C=C(C)C1CCC(=C)C2CCC3(C)OC12/C=C(/COC(C)=O)CCC3O` (stereo not given), for which the growth is 96.1% in assay [1]; 140% in assay [2]; 126% in [3]; 112% in assay [4]; 89% in assay [5]; 95.9% in assay [6]. Besides, the growth in [7] is 93.2%; in [8] it was 94.2%; in assay [9], 84.2%; in [10], 156%.

Consider `O=C(/C=C/C12c3ccccc3C(c3ccccc31)C1C(=O)N(c3ccccc3)C(=O)C12)c1ccc(Cl)cc1` (stereo not given), for which the growth in assay [1] is -0.519% (active); in assay [2], 8.4% (active); in assay [3], 72.1%; in assay [4], 39.4%; in [5] it was 19.8%; in assay [6] it was 22.3%. In addition, the growth in assay [7] was -55.2% (active); in [8] it was 5.42% (active); in [9] it was -81.1% (active); in assay [10], 4.17% (active).

For the compound `O=[N+]([O-])c1ccccc1C(O)Cc1ccc2ccccc2n1` (stereo not given), the growth in assay [1] is 105%; in assay [2], 112%; in assay [3] it was 85.8%; in [4], 101%; in [5], 96.9%; in assay [6], 95.5%. Moreover, the growth in [7] is 89.9%; in assay [8], 82.6%; in assay [9], 93%; in [10] it was 92.9%.

As to `O=C(NCOC(O)C(Cl)(Cl)Cl)NCOC(O)C(Cl)(Cl)Cl` (stereo not given), the growth is 95.8% in [1]; 94.4% in [2]; 85.6% in [3]; 98.4% in assay [4]; 102% in assay [5]; 95.6% in assay [6]. Further, the growth was 102% in assay [7], 98.8% in assay [8], 97.7% in [9] and 92.8% in [10].

In the case of `N#C/C(=C\c1ccc(Br)cc1)n1nnc2cc(Cl)c(Cl)cc21`, the growth in assay [1] is 14%; in [2] it was 9.9% (active); in assay [3] it was 25.5%; in [4] it was 47.7%; in assay [5], 23.4%; in assay [6], 33.5%. The growth was 43.3% in assay [7], 46.7% in assay [8], -9.55% (active) in assay [9] and 51.4% in [10].

Take `N=C(N)c1ccc(-c2ccc(-c3ccc(Cl)cc3Cl)o2)nc1`: the growth in assay [1] was 2.86% (active); in assay [2] it was -23.8% (active); in assay [3], -20% (active); in [4] it was 48.6%; in assay [5], -37.3% (active); in assay [6], 56.2%. Besides, the growth is 87% in assay [7], 101% in assay [8], -82.6% (active) in assay [9] and 80.9% in [10].

With `COc1ccc(C2CC(c3ccccc3)=NN2c2nc(C)c(C(C)=O)s2)cc1` (stereo not given), the growth in [1] is 98.7%; in assay [2], 102%; in assay [3] it was 90.2%; in assay [4] it was 99.3%; in [5] it was 100%; in assay [6] it was 97%. Moreover, the growth in [7] is 103%; in assay [8], 91.5%; in assay [9] it was 94.6%; in assay [10], 112%.

In the case of `CC1(C)N=C(N)N=C(N)N1c1ccc(Cl)c(Cl)c1`, the growth in [1] is 30.6%; in assay [2], 36.2%; in [3], 71.2%; in [4] it was 40.3%; in assay [5] it was 30.1%; in assay [6], 38.3%. Further, the growth is 25.2% in assay [7], 27.4% in assay [8], 18.8% in assay [9] and 78.6% in assay [10].

Consider `C[C@@H]1C(=O)N(C[C@@H](Cc2ccccc2)NC(=O)OCc2ccccc2)[C@]1(Cc1ccccc1)C(=O)OCc1ccccc1`, for which the growth was 41.6% in assay [1]; 50.7% in assay [2]; 61.1% in assay [3]; 44.3% in assay [4]; 34.6% in [5]; 14.2% in assay [6]. The growth was -6.61% (active) in [7], 43.3% in [8], 51.8% in assay [9] and 63.9% in assay [10].

Regarding `C=C(C=O)[C@@H]1CC=C(C=O)CC1`, the growth in assay [1] was -12% (active); in assay [2] it was 13.2%; in assay [3], 32.9%; in assay [4], 55%; in assay [5], -8.31% (active); in [6] it was 15.3%. Also, the growth is -41.1% (active) in assay [7], -21.6% (active) in assay [8], -0.188% (active) in assay [9] and -43.3% (active) in [10].

Turning to `COc1ccc(C2CC(c3cnccn3)=NN2)cc1OC` (stereo not given), the growth was 107% in assay [1]; 84.9% in [2]; 118% in assay [3]; 103% in assay [4]; 96.7% in assay [5]; 92% in assay [6]. Besides, the growth was 100% in [7], 103% in assay [8], 104% in [9] and 121% in assay [10].

These data come from PubChem BioAssay (NCI).
